# eIF4E-4G inh: blocks eIF4E binding to eIF4G; TR-FRET eIF4E-eIF4GI(517-606) binding, 2 h; P63073+Q04637; AID 782; actives 0.37% (n = 220,000); inhibition, % at 21.7 µM
# 14-3-3 Bad inh: disrupts binding of bovine 14-3-3 zeta to phospho-Bad peptide; TR-FRET 14-3-3zeta/Dy647-pBad peptide displacement, 1 h; actives 0.71% (n = 220,000); P63103; inhibition, % at 21.7 µM;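 active = inhibition above about 70%, limit read from the data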
# Target sequence (P63103 whole entry, looked up): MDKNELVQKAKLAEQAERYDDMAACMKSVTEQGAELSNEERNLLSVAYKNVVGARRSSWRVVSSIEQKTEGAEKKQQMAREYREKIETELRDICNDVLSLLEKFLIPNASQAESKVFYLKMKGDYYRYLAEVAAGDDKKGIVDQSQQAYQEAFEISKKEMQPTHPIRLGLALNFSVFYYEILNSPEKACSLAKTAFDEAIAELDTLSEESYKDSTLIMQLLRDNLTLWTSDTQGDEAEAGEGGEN
# Mcl1-Noxa inh: Mcl-1/Noxa interaction inhibition. inhibition, % at 21.7 µM. TR-FRET Mcl-1/Noxa peptide binding, 2 h. actives 1.5% (n = 220,000). Q07820;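 active = compounds that cut the protein-peptide binding signal by more than 50% relative to plate controls in a single-dose test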;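 also: His-tagged Mcl-1 with rhodamine Noxa BH3 peptide and terbium anti-His antibody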
# Target sequence (Q07820 whole entry, looked up): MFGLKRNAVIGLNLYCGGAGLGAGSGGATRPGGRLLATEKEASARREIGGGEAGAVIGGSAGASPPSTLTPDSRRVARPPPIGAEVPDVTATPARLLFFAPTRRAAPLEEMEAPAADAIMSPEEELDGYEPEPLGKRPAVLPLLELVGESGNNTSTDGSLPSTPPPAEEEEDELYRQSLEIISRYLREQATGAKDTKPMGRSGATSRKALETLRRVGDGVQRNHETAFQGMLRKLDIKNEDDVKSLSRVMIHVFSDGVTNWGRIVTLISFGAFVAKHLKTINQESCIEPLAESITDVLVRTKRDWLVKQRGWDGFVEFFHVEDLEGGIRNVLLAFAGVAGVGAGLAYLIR
# Mcl1-Bid inh: disrupts binding of human Mcl-1 to Bid peptide. Q07820. TR-FRET Mcl-1/Bid-Dy647 peptide binding, 1536-well. inhibition, % at 21.7 µM. actives 0.97% (n = 220,000);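 active = compounds that cut the binding signal by more than half at the single screening dose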;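 also: His-tagged Mcl-1 with europium anti-His antibody binding Bid BH3 peptide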
# Bim-Mcl-1: disrupts Bim peptide binding to human Mcl-1; Q07820; Bead-based flow cytometry, Bim peptide-Mcl-1 binding; inhibition, % at 10 µM; actives 0.1% (n = 190,000); in the data active = inhibition above about 40%
# p47phox inh: p47phox (human) inhibition | P14598 | p47phox/p22phox peptide binding, fluorescence polarization, 2 h | inhibition, % at 24.7 µM | actives 0.53% (n = 220,000) | AID 1274
# A number is an active result; n = inactive; x = no result shown; + = active, no number; ! = a repeat was not active. A selection: hits, their analogues and other compounds. The true share with any hit is near 3.4%.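 The calls were made as follows, unless noted: active = inhibition above about 30% (limit read from the data); inactive = the rest.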
SMILES,eIF4E-4G inh,14-3-3 Bad inh,Mcl1-Noxa inh,Mcl1-Bid inh,Bim-Mcl-1,p47phox inh
Cc1ccccc1OCCn1cnc2c(N)ncnc21,n,n,n,n,n,41
Cc1[nH]n(-c2ccc(Br)cc2)c(=O)c1C=Nc1ccc(S(=O)(=O)Nc2nccs2)cc1,n,n,79,n,n,n
Cn1c(-c2ccc(F)cc2)cnc1NCc1ccc(C#N)cc1,n,n,n,n,n,n
O=C(c1ccccc1F)N1CCN(CC2CC3C=CC2C3)CC1 (stereo not given),n,81.4,n,n,n,n
Cn1nccc1C(=O)Oc1cccc(/C=N/NC(=O)c2ccccc2O)c1,n,n,n,n,n,n
O=C1C2=C(SCCS2)C(=O)N1CCCO,n,n,n,n,n,72.3
O=C(Cn1cnc2c(nnn2Cc2ccc(F)cc2)c1=O)Nc1ccccc1,n,n,n,n,x,n
CSc1ccccc1NC(=O)c1cc2ncc(Br)cn2n1,n,n,59,n,n,n
COc1ccc(OC)c(CN2CCC(C(=O)N3CCOCC3)CC2)c1,n,n,n,53,n,n
COc1ccc(/C=N/NC(=O)c2ccc(CN3C(=O)c4cccc5cccc3c45)cc2)cc1O,n,n,61.2,n,n,x
CC(C)(C)NCC(O)COc1ccccc1C(C)(C)C (stereo not given),n,n,54,n,n,n
CC(C)OC(=O)c1ccccc1C(=O)c1ccc(N)c([N+](=O)[O-])c1,n,n,61,n,n,n
CCCOc1ccc(-c2nn(-c3ccccc3)cc2/C=C2\SC(N)=NC2=O)cc1,n,n,n,n,n,n
CCOC(=O)CNC(=O)c1cccnc1Oc1ccc(Cl)cc1,n,n,n,n,x,n
O=C(O)CC(=O)NC12CC3CC(CC(C3)C1)C2,n,n,n,n,n,n
CCOC(=O)C1CCCCN1Cc1cccc(OC)c1OC (stereo not given),n,76,n,n,n,n
Cc1ccc2c(c1)N/C(=C(\C=C(/Cl)[N+](=O)[O-])[N+](=O)[O-])N2,n,n,59.4,n,n,n
C#CCOCCOCCOCCNc1nc(N2CCN(C(=O)[C@H](C)n3cc(CCCN=C(N)N)nn3)CC2)nc(N2CCN(C(=O)[C@H](CCCCN)n3cc(CCCC)nn3)CC2)n1,n,89,n,72,n,n
COc1cc(C(Nc2ccccn2)c2ccc3ccc(C)nc3c2O)cc(OC)c1O (stereo not given),n,n,93,n,n,n
COc1ccc(CC(=O)NNc2ncnc3c2cnn3Cc2ccccc2)cc1OC,n,n,n,n,x,n
Cc1onc(-c2c(Cl)cccc2Cl)c1C(=O)NC(=S)Nc1sc2c(c1C(N)=O)CCC(C)C2 (stereo not given),n,n,n,n,n,n
CC1(OC(=O)C2CCCC2)C(=O)C=C2C=C(c3ccsc3)N(C3CCCC3)C=C2C1=O (stereo not given),n,n,n,n,x,n
S=C(Nc1ccccc1Cl)Nc1ccc(Cl)cc1Cl,n,n,n,n,n,n
Cc1c(Br)c(C(F)(F)F)nn1CC(=O)NCCCn1ccnc1,n,n,n,n,n,n
COc1ccc(S(=O)(=O)NN(C)C(=O)c2nn(-c3ccccc3)ccc2=O)cc1,n,n,n,n,n,n
SMILES,eIF4E-4G inh,14-3-3 Bad inh,Mcl1-Noxa inh,Mcl1-Bid inh,Bim-Mcl-1,p47phox inh
Cc1nccn1CC(=O)N/N=C/c1cccs1,n,n,n,n,x,n
COc1ccc(Cn2c(-c3ccccc3)nc3c(c(=O)c4ccccc4n3C)c2=O)cc1,n,n,n,n,n,n
CN=c1scc(C)n1/N=C/c1cc(Br)c(O)c(OC)c1,n,n,52.6,n,n,n
S=C(NNc1ccnc2cc(Cl)ccc12)Nc1ccccc1Cl,n,n,62,n,n,n
Clc1ccccc1-c1nc2nc3ccccc3nc2n1-c1ccc2c(c1)OCO2,n,n,n,n,n,174
CC(C)(C)C(=O)NC1(C(F)(F)F)NC(=O)N(Cc2ccccc2)C1=O (stereo not given),n,n,n,n,x,n
CCNc1cc(N2CCCC2)ccc1[N+](=O)[O-],n,n,n,n,n,n
Cc1cccc(NC(=O)CN2C(=O)N/C(=C/c3ccc(-c4cccc(C(=O)O)c4C)o3)C2=O)c1,n,n,n,n,n,n
Cn1c(-c2ccc3c(c2)OCO3)cnc1NCc1ccc(Cl)cc1,n,77.5,n,n,n,n
O=C(CSc1nnc(CNC(=O)c2c(F)cccc2Cl)o1)Nc1ccc2c(c1)OCO2,n,n,n,n,n,31
CCCONC(=O)Nc1ccccc1[N+](=O)[O-],n,n,n,65.8,n,n
Cc1[nH]c2ccccc2c1C(=O)COC(=O)C1CC(=O)N(Cc2ccco2)C1 (stereo not given),n,n,n,n,n,n
CO/N=C/C(C#N)c1ncc(C(F)(F)F)cc1Cl (stereo not given),83.3,n,n,n,n,n
COc1ccc(/C=N/NC(=O)c2nc(-c3ccccc3)cc(-c3ccccc3)n2)cc1O,n,n,68.2,n,n,n
O=C(CSc1nnc(COc2ccc3c(c2)CCCC3)o1)Nc1ccc(F)cc1,n,87,n,n,n,n
C=C(C)C1CC=C(C)/C(=N\NC(=O)CCC(=O)Nc2ccc(C)c(C)c2)C1 (stereo not given),n,n,n,n,x,n
COCCn1c(SCC(=O)N2CCCc3ccccc32)nc2c(c1=O)SC(C)C2 (stereo not given),n,n,n,n,n,n
COc1ccc(CNC(=S)Nc2ccccc2-c2ccccc2)cc1,n,n,n,n,n,n
O=C(CSc1nc(C2CCCCC2)n(-c2ccccc2)n1)NCCN1C(=O)CSC1=O,n,n,n,n,n,n
O=C(NNS(=O)(=O)c1ccccc1[N+](=O)[O-])c1ccc(F)cc1,n,n,n,n,n,n
O=[N+]([O-])c1ccccc1N/N=C/c1cccc(O)c1O,n,n,54,n,x,n
Cc1cc(C)c(NC(=O)COC(=O)CSc2ccc(Br)cc2C)c(C)c1,n,n,n,n,n,n
CC(C)CCNC(=O)c1csc2c1CCCCC2,n,n,n,64,n,n
Cc1cc2ccccn2c1C(=O)c1ccc(N/N=C/c2ccc(C(=O)O)cc2)c([N+](=O)[O-])c1,54,73,93,73,x,n
Cn1c2c(c(=O)n(C)c1=O)C(NS(=O)(=O)c1ccccc1)(C(F)(F)F)C(=O)N2 (stereo not given),n,n,51,n,n,n
CCCCC(CC)C(=O)Oc1ccc(O)c(C(C)(C)C)c1 (stereo not given),n,n,n,n,n,n
CCCCOc1cc(C(=O)NCCN(CC)CC)c2ccccc2n1,74.2!,n,n,n,n,n

# From PubChem
